PubChem BioAssay
The source made the active and inactive calls.

Assays:
[1] = A549 cell viability effects, profiling panel, calcein-AM fluorescence, 48 h, basal (AID 1162); settings: higher = more signal
[2] = adipocyte viability effects, profiling panel, cell-based, 3T3-L1 adipocytes, calcein-AM fluorescence, 48 h, basal (AID 1163); settings: 3T3-L1 adipocytes viability, higher = more signal
[3] = HepG2 cell viability effects, profiling panel, calcein-AM fluorescence, 48 h, basal (AID 1164); settings: higher = more signal
[4] = MM1S cell viability effects, profiling panel, calcein-AM fluorescence, 48 h, basal (AID 1165); settings: higher = more signal;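 note: viability of MM1S multiple myeloma cells under basal unstimulated conditions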
[5] = basal RPMI8226 viability, no added stimulus, profiling panel, cell-based, calcein-AM fluorescence, 48 h, PK04 Diversity Set (AID 1166); settings: RPMI8226 myeloma viability, higher = more signal;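 note: cells grown under basal conditions without added stimulus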
[6] = basal HepG2 mitochondrial membrane potential changes, profiling panel, cell-based, JC-1 fluorescence, 24 h, 100 nL compound (AID 1167); settings: higher = more signal
[7] = basal 3T3-L1 adipocyte mitochondrial potential changes, profiling panel, cell-based, JC-1 fluorescence, 3T3-L1 adipocytes, 24 h, 100 nL compound (AID 1168); settings: JC-1 mitochondrial fluorescence, higher = more signal, called active from +8 up or from −8 down
[8] = basal RPMI8226 mitochondrial membrane potential changes, profiling panel, cell-based, JC-1 fluorescence, 24 h, 100 nL compound (AID 1169); settings: RPMI8226 myeloma, JC-1 mitochondrial potential fluorescence, higher = more signal
[9] = basal MM1S mitochondrial membrane potential changes, profiling panel, cell-based, JC-1 fluorescence, 24 h, 100 nL compound (AID 1170); settings: higher = more signal
[10] = A549 lung cancer cell viability effects, profiling panel, resazurin fluorescence, 24 h, PK04 Diversity Set (AID 1171); settings: higher = more signal, called active from +8 up or from −8 down
Note: test concentration not given here.

| SMILES | z-score [1] | z-score [2] | z-score [3] | z-score [4] | z-score [5] | z-score [6] | z-score [7] | z-score [8] | z-score [9] | z-score [10] |
| --- | --- | --- | --- | --- | --- | --- | --- | --- | --- | --- |
| C[N+](C)(C)CCCCCCNC(=O)[C@H]1C[C@H]2C(=O)N[C@@H](Cc3ccccc3)C(=O)N2[C@H]1c1ccc(O)cc1 | -0.367 | -1.42 | 0.557 | 0.401 | 0.757 | -0.216 | 0.508 (inactive) | 0.21 | -0.79 | -0.0203 (inactive) |
| CCCCC(=C=CC[C@@H](O)c1ccccc1OCCO)C[C@@H](O)COCc1ccccc1 | 0.75 | 0.52 | 0.522 | -2.34 | -2.12 | 0.554 | 0.623 (inactive) | -0.261 | 0.13 | 0.607 (inactive) |
| COC(=O)c1c2oc(c1C(=O)OC)C(=O)N(Cc1ccccc1)Cc1cn(nn1)C[C@H](Cc1ccccc1)NC(=O)N[C@H](CO)CC2 | 2.05 | 0.92 | 0.377 | 1.18 | 1.75 | 1.9 | -0.397 (inactive) | -0.201 | -0.62 | 1.27 (inactive) |
| CCOC(=O)C[C@H]1[C@H](OC(=O)c2ccc(C(=O)c3ccccc3)cc2)[C@@H](NC(=O)Cc2ccc(OC)cc2)c2cc(OCCCO)ccc2N1C(=O)c1ccccc1 | 0.0281 | -0.005 | 0.544 | -0.272 | -0.399 | 0.425 | -0.386 (inactive) | 0.428 | -0.107 | 0.69 (inactive) |
| COc1cc(OC)c(C(O)C2C=CC3C(=O)N(c4ccccc4)C(=O)C3N2Nc2ccccc2)cc1Br (stereo not given) | 1.84 | -1.48 | 0.0936 | 0.251 | -0.562 | -2.11 | -0.602 (inactive) | 0.292 | -0.761 | 0.439 (inactive) |
| COCCOC(=O)N1C(=O)[C@@]2(c3cc(C#CCCO)ccc31)[C@H](c1ccccc1OCCO)N1[C@H](c3ccccc3)[C@H](c3ccccc3)OC(=O)[C@H]1[C@@H]2C(=O)Nc1nc2ccccc2s1 | 0.148 | -0.676 | 0.169 | -1.11 | -0.813 | -3.28 | -0.192 (inactive) | -0.417 | -0.998 | 0.854 (inactive) |
| CCCNC(=O)[C@@]1(c2ccc([N+](=O)[O-])cc2)CC(=O)N(C2CCCCC2)[C@@H]1c1ccc(CO)cc1 | 0.663 | 0.29 | 0.196 | -0.409 | 0.46 | 0.536 | -1.19 (inactive) | -0.506 | 0.773 | 1.13 (inactive) |
| Cn1cccc1C(O)C1C=CC2C(=O)NC(=O)C2N1Nc1ccc(Cl)cc1Cl (stereo not given) | -0.924 | -0.457 | -1.5 | -3.45 | -2.24 | -2.72 | -1.36 (inactive) | -0.929 | 0.234 | -0.299 (inactive) |
| CCC[C@@H]1C[C@@]1(CCC)[C@@H](NC(=O)OCc1ccccc1)c1ccc(-c2ccccc2)cc1 | -1.15 | -1.15 | 0.0422 | -0.625 | -1.43 | -0.862 | 0.258 (inactive) | -0.325 | -1.19 | 2.39 (inactive) |
| C=C(C)c1cc2c(c(CCCCCC)n1)[Si](C(C)C)(C(C)C)OC2 | -0.926 | -0.197 | -0.567 | 0.134 | 0.414 | -0.592 | -0.617 (inactive) | 0.56 | -0.369 | 0.867 (inactive) |
| COC(=O)[C@@]1(Cc2ccccc2)[C@H]2c3cc(C(=O)N(C)C)n(Cc4c(CO)[nH]cc(C)c4=O)c3C[C@H]2CN1C(=O)c1ccccc1 | -0.218 | -0.284 | 1.2 | -0.979 | -0.247 | 1.34 | -0.235 (inactive) | 0.445 | -0.491 | -0.25 (inactive) |
| O=C1N(Cc2ccccc2)c2ccccc2[C@@H]2OC(c3ccc(OCCCO)cc3)=N[C@]12Cc1ccccc1 | -1.43 | 1.24 | -1.98 | -3.26 | -4.42 | -1.11 | 0.983 (inactive) | -1.37 | -0.884 | -1.72 (inactive) |
| CCOc1cc(C(O)C2C=CC3C(=O)N(C)C(=O)C3N2Nc2ccccc2)ccc1O (stereo not given) | -0.157 | -0.0778 | -0.243 | -2.21 | -0.429 | -1.48 | -0.725 (inactive) | -0.868 | -0.536 | -0.0004 (inactive) |
| CCOC(=O)C[C@H]1[C@H](OC(=O)Cc2ccc3c(c2)OCO3)[C@@H](NC(=O)CC(C)C)c2cc(OCCCO)ccc2N1C(=O)Cc1ccc(OC)cc1 | 0.777 | 0.413 | 1.63 | -0.322 | 0.791 | 3.73 | 0.31 (inactive) | 0.139 | -0.19 | -0.581 (inactive) |
